Inconclusive results are not listed. Activity calls are given as the source filed them. Calls come from the whole dose curve; as a rule, active = well fitted cell-killing curve with a large enough effect; inconclusive = small, poorly fitted or top-dose-only effect, or effect the other way; inactive = no such curve, though single readings can be large or run the other way.
Note: nearly all actives have a fitted effect of over 30% in size.
Potency is the fitted concentration of half-maximal effect.

The nature of one assay: Quantitative High-Throughput drug screen in 47 multiple myeloma cell lines against the NCATS MIPE library collection: EJM_DSMZ cell viability assay (AID 1918926). The note with it: EJM myeloma cell viability, CellTiter-Glo ATP, 48 h; series mostly up to 45.8 µM. In outline: (§1)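 We plated 500 myeloma cells per well, pinned in MIPE 4.0 compounds, and incubated for 48 hours at 37C. ATP was then quantified with CellTiter-Glo, with DMSO and media-only wells defining 100% and 0%.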
In the case of `O=C(O)CCC1CCC(c2cc(F)ccc2F)(S(=O)(=O)c2ccc(Cl)cc2)CC1` (stereo unspecified), the Potency result was “inactive”.
As for `Oc1ccc(C2=Cc3ccc(O)cc3OC2)cc1`, the Potency is 2.35 µM (active).
On to `CCn1cc(C(=O)O)c(=O)c2ccc(C)nc21`, for which the Potency result was “inactive”.
For `CCNc1cc(NC2CCC(O)CC2)nc(Nc2ccc3c(ccn3Cc3ccccc3)c2)n1` (stereo unspecified), the Potency is 18.7 µM (active).
As to `CCOC(=O)C1=C(N)Oc2ccc(Br)cc2C1C(C#N)C(=O)OCC` (stereo unspecified), the Potency was 20.9 µM (active).
`CN1[C@@H]2CCC[C@@H]1CC(NC(=O)c1nn(C)c3ccccc13)C2` (stereo partly specified): the Potency entry is “inactive”.
Take `CO[C@H]1C(=O)[C@]2(C)[C@@H](OC)C[C@H]3OC[C@@]3(OC(C)=O)[C@H]2[C@H](OC(=O)c2ccccc2)[C@]2(O)C[C@H](OC(=O)[C@H](O)[C@@H](NC(=O)OC(C)(C)C)c3ccccc3)C(C)=C1C2(C)C`: the Potency result was “inactive”.
With `O=C(Nc1cc(Cl)cc2c1[nH]c1cnccc12)c1cccnc1`, the Potency was 10.5 µM (active).
For the compound `CN1C[C@H]2c3ccccc3Oc3ccc(Cl)cc3[C@@H]2C1`, the Potency result was “inactive”.
Regarding `CC(C)(C)COc1ccc(-n2cc(C(=O)O)cn2)cc1C#N`, the Potency result is “inactive”.
With `NS(=O)(=O)c1cccc2c1C(=O)c1cccc(O)c1C2=O`, the Potency was 0.935 µM (active).
Take `O=C(CCCCCCC(=O)Nc1ccccc1)NO`: the Potency was 7.43 µM (active).
The same measure, in the same setting: the entry for `CC(C)(C(=O)NCC(F)(F)C(F)(F)F)C(=O)N[C@@H]1C(=O)Nc2ccccc2-c2ccccc21` is “inactive”; for `O=c1cc(-c2ccc(O)cc2)oc2cc(O)cc(O)c12` it is 4.18 µM (active); for `O=C(Nc1ccccc1-c1cn2c(CN3CCNCC3)csc2n1)c1cnc2ccccc2n1` it is 20.9 µM (active).
Same read-out and setting: with `O=C1C(Cl)=C(NCCN2CCOCC2)C(=O)c2ncccc21` the figure was 7.43 µM (active); with `c1ccc2c(Cc3c[nH]c4ccccc34)c[nH]c2c1`, 1.48 µM (active); with `C[C@]12CCC3c4ccc(O)cc4CCC3C1CCC2=O` (stereo partly specified), “inactive”.
Turning to `O=C(N[C@@H](c1ccccc1)[C@@H]1CCCCN1)c1cccc(C(F)(F)F)c1Cl`, the Potency is 18.7 µM (active).
The same measure, in the same setting: with `Cc1c(NC(=O)c2ccc(C(C)(C)C)cc2)cccc1-c1cn(C)c(=O)c(Nc2ccc(C(=O)N3CCOCC3)cc2)n1` the figure was 18.7 µM (active).

The nature of a further assay: Quantitative High-Throughput drug screen in 47 multiple myeloma cell lines against the NCATS MIPE library collection: AMO1_DSMZ cell viability assay (AID 1918927). Conditions: AMO1 myeloma cells viability, CellTiter-Glo ATP luminescence, 48 h; series mostly up to 45.8 µM. In a few lines:
as §1
For orientation: ATP-based viability assays read luminescence as a measure of living cells.
Take `O=C(O)CCC1CCC(c2cc(F)ccc2F)(S(=O)(=O)c2ccc(Cl)cc2)CC1` (stereo unspecified): the Potency was 5.9 µM (active).
With `Oc1ccc(C2=Cc3ccc(O)cc3OC2)cc1`, the Potency was 2.64 µM (active).
`CCn1c(C(=O)N(C2CC2)C2CC2)cc2c3c(ncn3C)c(Nc3cc(C)n(C)n3)nc21`: the Potency entry was “inactive”.
Same read-out and setting: with `CN1[C@@H]2CCC[C@@H]1CC(NC(=O)c1nn(C)c3ccccc13)C2` (stereo partly specified) the entry was “inactive”; with `O=C(Nc1cc(Cl)cc2c1[nH]c1cnccc12)c1cccnc1`, “inactive”; with `CC(C)(C)COc1ccc(-n2cc(C(=O)O)cn2)cc1C#N`, “inactive”.
On to `NS(=O)(=O)c1cccc2c1C(=O)c1cccc(O)c1C2=O`, for which the Potency was 0.166 µM (active).
`O=C(CCCCCCC(=O)Nc1ccccc1)NO`: the Potency is 1.05 µM (active).
Still for that read-out and setting: the figure for `CC(C)(C(=O)NCC(F)(F)C(F)(F)F)C(=O)N[C@@H]1C(=O)Nc2ccccc2-c2ccccc21` is 18.7 µM (active); for `Cc1cccc(Nc2nc(-c3ccncc3)cs2)c1` it is 11.8 µM (active); for `O=C1C(Cl)=C(NCCN2CCOCC2)C(=O)c2ncccc21` it is 2.96 µM (active).
For `c1ccc2c(Cc3c[nH]c4ccccc34)c[nH]c2c1`, the Potency was 8.33 µM (active).
As for `O=c1cc(CN2CCOCC2)occ1OCCCCCSc1ccnc2cc(C(F)(F)F)ccc12`, the Potency was 18.7 µM (active).
For `O=C(O)c1ccccc1C(=O)Nc1ccc(-c2ccccc2)cc1`, the Potency entry was “inactive”.
Turning to `C[C@]12CCC3c4ccc(O)cc4CCC3C1CCC2=O` (stereo partly specified), the Potency is 0.833 µM (active).
Take `COc1cc(Nc2ncc(F)c(Nc3ccc4c(n3)NC(=O)C(C)(C)O4)n2)cc(OC)c1OC`: the Potency result was “inactive”.

These data come from PubChem BioAssay (NCATS).
